# Assay outcomes: PubChem BioAssay, several laboratories
# Sampled rows, rich in hits. Any-hit rate of the full collection: about 21%.
# MRP1 act = H69AR viability gain despite doxorubicin, primary screen, MRP-1 activator project, H69AR cells, CellTiter-Glo; actives 0.61% (n = 140,000); viability increase, % at 10 µM; viability rescue;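 active = viability gain under doxorubicin at or above a set limit, the compound median plus 3 SD, cut at about 4.7% in these data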;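 note: MRP-1 overexpressing cells given doxorubicin 25 µM after compound pretreatment; 18-22 h compound pretreatment then 72 h with doxorubicin before readout; 0% = doxorubicin-only wells and 100% = vehicle-treated cells without doxorubicin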
# CYP2C9 inhib = blockers of cytochrome P450 2C9 activity – biochemical, luminescence, ADME assay, primary screen; actives 20% (n = 96,000); inhibition, % at 5 µM; CYP2C9 Supersomes, luciferin-H conversion;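 active = blocking of liver enzyme CYP2C9 beyond about 50% at 5 µM, limit read from the data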
# Target sequence (P11712 whole entry, looked up): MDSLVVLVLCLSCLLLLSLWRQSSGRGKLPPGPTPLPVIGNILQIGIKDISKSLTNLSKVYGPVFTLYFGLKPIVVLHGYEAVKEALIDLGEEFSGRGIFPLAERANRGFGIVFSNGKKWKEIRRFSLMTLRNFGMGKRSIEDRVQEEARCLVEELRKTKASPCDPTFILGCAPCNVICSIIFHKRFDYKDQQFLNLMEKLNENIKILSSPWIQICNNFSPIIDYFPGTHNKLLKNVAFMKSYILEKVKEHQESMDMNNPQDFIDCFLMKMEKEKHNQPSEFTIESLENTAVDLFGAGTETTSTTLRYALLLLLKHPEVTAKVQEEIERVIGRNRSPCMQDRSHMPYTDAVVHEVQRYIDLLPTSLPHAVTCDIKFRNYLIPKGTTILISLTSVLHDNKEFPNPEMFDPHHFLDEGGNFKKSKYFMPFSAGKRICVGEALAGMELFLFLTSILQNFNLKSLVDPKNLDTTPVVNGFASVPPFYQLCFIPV
# MRP reversal = reversal of MRP1-mediated doxorubicin resistance, primary screen, H69AR cells, doxorubicin co-treatment | H69AR cells + 2 uM doxorubicin, CellTiter-Glo, 72 h | differential viability (reversal), % at 10 µM | actives 0.04% (n = 85,000);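 active = viability drop by adding the cancer drug above about 55%, with treated viability meeting a 40% cutoff, limit read from the data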;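 note: viability without doxorubicin minus viability with 2 µM doxorubicin for each compound; larger differential means the compound sensitizes cells more to doxorubicin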
# CYP2C19 inh = blockers of cytochrome P450 2C19 activity – biochemical, luminescence, ADME assay, primary screen; CYP2C19 Supersomes, luciferin-H EGE luminescence, 30 min; inhibition, % at 5 µM; actives 21% (n = 96,000); AID 778, 2007; P33261;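 active = CYP2C19 inhibition above a set limit at 5 µM in the primary screen, cut at about 50% in these data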;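 note: plate controls were negative control wells for no effect and 2.5 mM tranylcypromine positive control for full effect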
# CYP2C19 act = human CYP2C19 activators, primary screen, biochemical, luminescence. AID 1025, 2008. 96,000 tested, under 10 active. activation factor at 5 µM. Cytochrome P450 2C19 (Homo sapiens), P33261. recombinant CYP2C19, luciferin-H EGE luminescence; stronger effect = higher value; 0 = fully inhibited enzyme, 1 = untreated enzyme;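 active = activation factor of at least 2 at 5 µM in the primary screen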;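 note: 0 = wells with 2.5 mM tranylcypromine and 1 = vehicle-only wells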
# CYP2C9 act = human CYP2C9 activators, primary screen, biochemical, luminescence. recombinant CYP2C9, luciferin-H conversion; stronger effect = higher value; factor 1 = untreated enzyme, 0 = blocked. activation factor at 5 µM. actives 1.4% (n = 96,000);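 active = activation factor of 2 or more for CYP2C9 at a 5 µM dose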;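 note: 0 = sulfaphenazole-blocked wells and 1 = vehicle-only wells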
# Starred values were filed as active, the others as inactive; x = no result given.
SMILES,MRP1 act,CYP2C9 inhib,MRP reversal,CYP2C19 inh,CYP2C19 act,CYP2C9 act
COCc1nc2ccccc2n1CCOc1ccccc1OC,-2,16,8,60*,0.4,0.8
Cc1nc2ncnn2c(C)c1Cc1c(Cl)cccc1Cl,0,30,4,62*,0.4,0.7
CCN(C(=O)[C@@H]1CCCN1C(=O)c1cccs1)c1nc2cc(Cl)ccc2s1,1,x,x,x,x,x
COc1cccc(-c2cc(C(=O)Nn3cnnc3)c3ccccc3n2)c1,-1,97*,-2,77*,0.2,0
CCOC(=O)C1C(=O)C=C(c2ccc(C)cc2)CC1c1cccc([N+](=O)[O-])c1 (stereo unspecified),-6,x,x,x,x,x
CCOc1ccc(N(C(C)C(=O)NC(C)CC)S(C)(=O)=O)cc1 (stereo unspecified),-2,25,11,28,0.7,0.8
O=c1[nH]c(CN2CCN(C/C=C/c3ccccc3)CC2)nc2ccccc12,-1,18,-18,27,0.7,0.8
CCCCN(CC)C(=O)Cc1ccc(Br)cc1,1,x,x,x,x,x
COC(=O)c1sccc1-c1ccc(C(=O)Nc2cccc(Cl)c2)o1,-1,72*,x,43,0.6,0.3
CCOC(=O)COc1ccc(S(=O)(=O)Nc2ccc3c(c2)OCCO3)cc1,-1,7,-1,6,0.9,0.9
O=C(Nc1cccc(F)c1)C1CCN(C(=O)c2ccccc2Cl)CC1,-1,44,8,45,0.5,0.6
CCOC(=O)C1CCN(C(c2cc3ccc(C)cc3[nH]c2=O)c2nnnn2C2CCCCC2)CC1 (stereo unspecified),-1,84*,-6,79*,0.2,0.2
Cc1cc(NC(=O)CSc2cn(CCNC(=O)c3ccc(F)cc3)c3ccccc23)no1,-2,75*,-12,64*,0.4,0.3
CN1CCc2c(sc3nc(SCC(N)=O)n(-c4ccccc4)c(=O)c23)C1,-1,16,x,69*,0.3,0.8
O=S(=O)(c1cccc(Cl)c1)N1CCCC1,0,-89,-22,44,0.6,1.9
COc1ccccc1CC(=O)N1CCN(c2cccc(C(F)(F)F)c2)CC1,-4,-104,-1,72*,0.3,2*
CC(=O)Nc1cccc(Oc2ncnc3scc(-c4ccc(C)cc4)c23)c1,-4,x,x,x,x,x
COc1ccccc1NC(=O)c1sc2ncn(Cc3ccc(C)cc3)c(=O)c2c1C,3,-42,x,84*,0.2,1.4
Clc1ccc(-c2csc3ncnc(NCCN4CCOCC4)c23)cc1,-3,23,31,24,0.8,0.8
CCOC(=O)/C(C#N)=C(\N)C(C)C(=O)Nc1ccccn1 (stereo unspecified),-3,7,-2,10,0.9,0.9
Cc1ccc(C)c(NC(=O)CCc2ccc(S(=O)(=O)NC3CCCCC3)cc2)c1,0,76*,x,84*,0.2,0.2
COc1ccccc1S(=O)(=O)Cc1ccc(C(=O)NCCN2CCCCCC2)o1,-4,-7,-26,-17,1.2,1.1
CCOc1ccc(CCNc2ccc3nnc(-c4ccccc4)n3n2)cc1OCC,-5,x,x,x,x,x
CCn1nc(C(=O)N2CCc3ccccc3C2)c2ccccc2c1=O,0,69*,13,66*,0.3,0.3
Cc1cc(NC(=O)c2c(-c3ccccc3Cl)noc2C)no1,-4,31,x,15,0.8,0.7
O=S(=O)(Nc1nccs1)c1ccc(NS(=O)(=O)c2cccs2)cc1,0,90*,9,-11,1.1,0.1
CC1Cc2ccccc2N1C(=O)CSc1nnc2c(n1)[nH]c1ccccc12 (stereo unspecified),-5,46,4,55*,0.4,0.5
COc1cc(C(C(=O)NC2CCCCC2)N(C(=O)Cc2c[nH]c3ccccc23)c2ccc(C)cc2)cc(OC)c1OC (stereo unspecified),-4,x,x,x,x,x
CCOC(=O)CSc1nc2cc(OCC)ccc2cc1C#N,-1,49,-12,15,0.8,0.5
COC(=O)CCCC(=O)Nc1ccc(Br)cc1,-1,x,x,x,x,x
